For assay [1], the target named is guinea pig Bradykinin Receptor B2 (BK2), BDKRB2 (gene 100135486) (UniProt O70526). In words: NVS_GPCR_gBK2: NovaScreen (NVS) G Protein-Coupled Receptor Assay for guinea pig Bradykinin Receptor B2 (BK2) (AID 2283292). In a few lines: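 Guinea pig ileum membrane preparation incubated 1 h with radioligand and test chemical; bound counts measured after filtration. Primary duplicate screening at 25 uM, then singleton concentration series with a 50 uM top dose; DMSO as baseline.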

In assay [2] the target is mouse Cholecystokinin, CCK2 Receptor (CCKB), Cckbr (gene 12426) (UniProt P56481). In words: NVS_GPCR_mCKKBCentral: NovaScreen (NVS) G Protein-Coupled Receptor Assay for mouse Cholecystokinin, CCK2 Receptor (CCKB) (AID 2283293). The gist of the method:
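Mouse forebrain membrane preparation incubated 2 h with chemical and radioligand; bound radioactivity counted after filtration. Single-concentration duplicate screen at 25 uM, then concentration series to 50 uM max for hits, DMSO as baseline.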

In assay [3] the test system is rat Adrenergic, Alpha 1B Receptor (Adra1B), gene 24173. Briefly: NVS_GPCR_rAdra1B: NovaScreen (NVS) G Protein-Coupled Receptor Assay for rat Adrenergic, Alpha 1B Receptor (Adra1B) (AID 2283297). In a few lines: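 Filter-binding radioligand competition on membranes from rat liver, read after 1 h by scintillation counting. Single-concentration duplicate screen at 25 uM, followed by concentration-response on actives, normalised to DMSO.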

The target in assay [4] is rat Neurokinin-1 Receptor (NK1), Tacr1 (gene 24807) (UniProt P14600). In words: NVS_GPCR_rNK1: NovaScreen (NVS) G Protein-Coupled Receptor Assay for rat Neurokinin-1 Receptor (NK1) (AID 2283309). The gist of the method: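 Competitive radioligand binding to NK1 in rat submaxillary membranes, 1 h incubation, filtration and scintillation read-out. Compounds first screened at 25 uM in duplicate, then concentration-response for actives; signal loss relative to DMSO.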

Assay [5] addresses human Opioid Receptor Mu (Opiate Mu), OPRM1 (gene 4988) (UniProt P35372). Briefly: NVS_GPCR_hOpiate_mu: NovaScreen (NVS) G Protein-Coupled Receptor Assay for human Opioid Receptor Mu (Opiate Mu) (AID 2283290).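 Note: hits lower bound tracer signal versus DMSO meaning displacement of the ligand.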 The gist of the method:
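CHO-derived receptor protein, cell-free; radioligand displacement, filtration + scintillation counting, read at 2.5 h. DMSO = negative control/baseline. Primary: 25 uM single conc, duplicate; secondary: concentration series.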

In assay [6] the target is rat Somatostatin Receptor (SST), Sstr1 (gene 25033) (UniProt P28646). In words: NVS_GPCR_rSST: NovaScreen (NVS) G Protein-Coupled Receptor Assay for rat Somatostatin Receptor (SST) (AID 2283314). In a few lines:
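Single-concentration duplicate screen (25 uM), then concentration-response up to 50 uM for chemicals passing a threshold such as 30% inhibition. Membranes came from rat forebrain. Binding was measured 1 h post-dose by filter radiodetection and scintillation, relative to DMSO.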

Assay [7] has as its target rat Adrenergic Receptor, Alpha 2 (Adra2), Non-selective Binding, Adra2a (gene 25083) (UniProt P22909). Briefly: NVS_GPCR_rAdra2_NonSelective: NovaScreen (NVS) G Protein-Coupled Receptor Assay for rat Adrenergic Receptor, Alpha 2 (Adra2), Non-selective Binding (AID 2283299). The gist of the method: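 Filter-based scintillation counting of radioligand binding to rat cortical membrane receptors, measured 1.25 hours post-dosing; loss of signal versus DMSO indicates displacement. Initial single-concentration duplicate at 25 uM, then concentration series.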

For another assay, the target named is Adra2b (gene 24174) (UniProt P19328). Briefly: NVS_GPCR_rmAdra2B: NovaScreen (NVS) G Protein-Coupled Receptor Assay for hybird cells Adrenergic, Alpha 2B Receptor (Adra2B) (AID 2283306). In a few lines:
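Compounds screened first at 25 uM in duplicate, with actives followed up in concentration-response; specific radioligand displacement from hybrid neuroglioma/blastoma cell membrane preparations measured by filter scintillation counting after 1 h, normalized to DMSO.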

For assay [8], the target named is human Neonicotinoid receptor (NNR), CHRNA2 (gene 1135) (UniProt Q15822). Briefly: NVS_LGIC_hNNR_NBungSens: NovaScreen (NVS) Ligand-Gated Ion Channel Assay for human Neonicotinoid receptor (NNR) (AID 2283313). In a few lines: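 Compounds first screened in duplicate at 25 uM, then actives re-tested in single-replicate dose series up to 50 uM. Binding measured as displacement of specific radioligand from neuroblastoma membrane receptors after 2 h, scintillation read on filters.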

In assay [9] the target is rat Neurotensin Receptor (NTS), Ntsr1 (gene 366274) (UniProt P20789). Briefly: NVS_GPCR_rNTS: NovaScreen (NVS) G Protein-Coupled Receptor Assay for rat Neurotensin Receptor (NTS) (AID 2283308). The gist of the method:
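Single-point duplicates at 25 uM, then concentration series to 50 uM max for hits, measured radioligand displacement on rat forebrain membrane preparations. Bound label counted by filtration scintillation at 1 h; signal loss relative to DMSO fitted.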

The target of assay [10] is rat Opioid Receptor, Non-selective Sodium (Na+) Binding, Oprm1 (gene 25601) (UniProt P33535). Briefly: NVS_GPCR_rOpiate_NonSelectiveNa: NovaScreen (NVS) G Protein-Coupled Receptor Assay for rat Opioid Receptor, Non-selective Sodium (Na+) Binding (AID 2283311). In a few lines:
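Filtration radioligand binding on rat forebrain membrane preparations, read 1.5 h after dosing. Single-concentration 25 µM primary screen in duplicate, followed by singleton concentration series to 50 µM max for actives; DMSO baseline.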

Assay [11] addresses guinea pig Serotonin, 5-Hydroxytryptamine Receptor 4 (5HT4), HTR4 (gene 100135548) (UniProt O70528). In words: NVS_GPCR_g5HT4: NovaScreen (NVS) G Protein-Coupled Receptor Assay for guinea pig Serotonin, 5-Hydroxytryptamine Receptor 4 (5HT4) (AID 2283294). In a few lines: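 Compounds first screened in duplicate at 25 uM, actives followed up in concentration series. Binding measured as displacement of specific radioligand from guinea pig striatal membranes, 1 h, filter-based scintillation read-out versus DMSO baseline.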

Assay [12] has as its target Metabotropic glutamate receptor 1 (Rattus norvegicus) (UniProt P23385). In words: NVS_GPCR_rmMGluR1: NovaScreen (NVS) G Protein-Coupled Receptor Assay for rat Glutamate Metabotropic Receptor 1 (MGluR1) (AID 2283305). The gist of the method: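 Binding to native receptor from rat cerebellum extract, measured as displacement of a radioligand (scintillation counting, filter separation) after 1 hour. Compounds tested at 25 uM in duplicate, then titrated to a 50 uM maximum.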

Assay [13] deals with rat Serotonin, 5-Hydroxytryptamine Receptor (5HT), Non-Selective Binding, Htr1a (gene 24473) (UniProt P19327). Briefly: NVS_GPCR_r5HT_NonSelective: NovaScreen (NVS) G Protein-Coupled Receptor Assay for rat Serotonin, 5-Hydroxytryptamine Receptor (5HT), Non-Selective Binding (AID 2283295). In a few lines:
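Rat cortex membrane preparation incubated 1 h with radioligand and test chemical; bound radioactivity counted after filtration. Screening began in duplicate at 25 uM with concentration-series follow-up; fitting relative to DMSO.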

Assay [14] concerns the target rat Adrenergic Receptor, Beta (Adrb), Non-selective Binding, Adrb1 (gene 24925) (UniProt P18090). In words: NVS_GPCR_rAdrb_NonSelective: NovaScreen (NVS) G Protein-Coupled Receptor Assay for rat Adrenergic Receptor, Beta (Adrb), Non-selective Binding (AID 2283298). The gist of the method: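 Rat cortical membranes incubated 1 h with beta-adrenergic radioligand and test chemical; bound ligand measured by filtration and scintillation counting. Screen at 25 uM duplicate, then concentration series with 50 uM maximum; loss of signal versus DMSO.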

Assay [15] concerns the target rat Gamma-Aminobutyric Acid Type B Receptor (GABBR), Gabbr1 (gene 81657) (UniProt Q9Z0U4). Briefly: NVS_GPCR_rGABBR: NovaScreen (NVS) G Protein-Coupled Receptor Assay for rat Gamma-Aminobutyric Acid Type B Receptor (GABBR) (AID 2283301). In a few lines: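 Rat cortical membrane preparation, competitive radioligand binding for 1 h with filtration and scintillation readout. Actives from duplicate single-point 25 uM screening proceeded to concentration series with 50 uM top concentration.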

Assay [16] deals with guinea pig Atrionatriuretic Peptide Receptor A (ANPA), gene 100135578. Briefly: NVS_GPCR_gANPA: NovaScreen (NVS) G Protein-Coupled Receptor Assay for guinea pig Atrionatriuretic Peptide Receptor A (ANPA) (AID 2283291). In a few lines: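 Displacement of specific radioligand from guinea pig cerebellum membranes was read by scintillation after 1 h. A duplicate single-point screen at 25 uM was followed by a concentration series up to 50 uM, analysed relative to DMSO.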

Assay [17] deals with rat Adrenergic, Alpha 1A Receptor (Adra1A), Adra1a (gene 29412) (UniProt P43140). Briefly: NVS_GPCR_rAdra1A: NovaScreen (NVS) G Protein-Coupled Receptor Assay for rat Adrenergic, Alpha 1A Receptor (Adra1A) (AID 2283296). In a few lines: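 Filter radiodetection after 1 h competitive binding on CEC-pretreated rat cortical membranes. Duplicate single-point screening at 25 uM; active chemicals retested across concentration series.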

The target in assay [18] is rat Corticotropin Releasing Factor Receptor (CRF), Crhr1 (gene 58959) (UniProt P35353). Briefly: NVS_GPCR_rCRF: NovaScreen (NVS) G Protein-Coupled Receptor Assay for rat Corticotropin Releasing Factor Receptor (CRF) (AID 2283300). The gist of the method: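 Single-concentration (25 uM, duplicate) radioligand binding on rat cortical membrane preparations, counted by scintillation after 2 h. Activity scored as signal loss relative to DMSO negative control.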

For assay [19], the target named is rat Histamine Receptor (H3), Hrh3 (gene 85268) (UniProt Q9QYN8). In words: NVS_GPCR_rH3: NovaScreen (NVS) G Protein-Coupled Receptor Assay for rat Histamine Receptor (H3) (AID 2283303). The gist of the method: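 Filter-binding radioligand competition on rat forebrain membranes, 1 h incubation; compounds screened at 25 µM in duplicate and followed in concentration series to 50 µM, loss of bound signal vs DMSO.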

Where “and” joins values, the source holds several entries; their conditions need not be identical. Equal entries are not always repeated. Records with an inconclusive call do not appear. A structure can be active in one record and inactive in another. Calls of active or inactive are those of the source. Rule for the calls: active = hit-call score of the fitted dose curve at least 0.9, where 1 is the maximum; inconclusive = response in the unintended direction; inactive = score below 0.9.

Among the data in PubChem BioAssay (EPA / NIEHS) are outcome and AC50 values, retold here.

rat Neurokinin-1 Receptor (NK1), Tacr1 (gene 24807), sequence (P14600 whole entry, looked up): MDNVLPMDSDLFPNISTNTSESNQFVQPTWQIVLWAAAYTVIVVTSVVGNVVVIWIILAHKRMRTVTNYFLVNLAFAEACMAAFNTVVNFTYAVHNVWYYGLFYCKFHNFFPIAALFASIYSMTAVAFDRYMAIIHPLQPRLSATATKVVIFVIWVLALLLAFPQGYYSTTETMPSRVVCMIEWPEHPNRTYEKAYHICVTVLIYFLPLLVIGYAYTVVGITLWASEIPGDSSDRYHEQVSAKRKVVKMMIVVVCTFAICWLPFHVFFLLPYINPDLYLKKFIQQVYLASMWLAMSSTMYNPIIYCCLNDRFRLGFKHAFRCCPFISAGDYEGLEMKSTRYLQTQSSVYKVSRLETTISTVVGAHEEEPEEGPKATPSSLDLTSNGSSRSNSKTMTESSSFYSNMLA
mouse Cholecystokinin, CCK2 Receptor (CCKB), Cckbr (gene 12426), sequence (P56481 whole entry, looked up): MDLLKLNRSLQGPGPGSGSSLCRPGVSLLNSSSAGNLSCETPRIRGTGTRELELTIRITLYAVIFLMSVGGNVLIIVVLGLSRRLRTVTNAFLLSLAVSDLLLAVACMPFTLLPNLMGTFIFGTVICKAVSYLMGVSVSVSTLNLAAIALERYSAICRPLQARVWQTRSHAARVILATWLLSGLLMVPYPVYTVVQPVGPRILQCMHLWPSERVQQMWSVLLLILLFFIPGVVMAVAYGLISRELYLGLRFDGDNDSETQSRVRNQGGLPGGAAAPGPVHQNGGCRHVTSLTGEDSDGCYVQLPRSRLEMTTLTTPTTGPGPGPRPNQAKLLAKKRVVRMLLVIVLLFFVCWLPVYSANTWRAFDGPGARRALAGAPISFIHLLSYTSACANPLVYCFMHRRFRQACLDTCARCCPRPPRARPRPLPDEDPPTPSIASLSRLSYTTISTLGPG
guinea pig Serotonin, 5-Hydroxytryptamine Receptor 4 (5HT4), HTR4 (gene 100135548), sequence (O70528 whole entry, looked up): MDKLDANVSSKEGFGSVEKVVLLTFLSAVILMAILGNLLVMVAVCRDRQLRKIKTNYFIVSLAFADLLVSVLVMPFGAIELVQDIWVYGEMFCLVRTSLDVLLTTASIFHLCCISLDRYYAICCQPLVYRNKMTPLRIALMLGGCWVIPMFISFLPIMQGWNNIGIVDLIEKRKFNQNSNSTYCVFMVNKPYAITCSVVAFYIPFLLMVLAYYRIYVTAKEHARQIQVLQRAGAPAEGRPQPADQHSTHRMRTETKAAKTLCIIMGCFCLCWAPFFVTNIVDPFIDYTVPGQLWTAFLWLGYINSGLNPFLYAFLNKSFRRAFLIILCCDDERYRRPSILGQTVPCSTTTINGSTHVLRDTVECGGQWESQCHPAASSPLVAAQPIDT
human Opioid Receptor Mu (Opiate Mu), OPRM1 (gene 4988), sequence (P35372 whole entry, looked up): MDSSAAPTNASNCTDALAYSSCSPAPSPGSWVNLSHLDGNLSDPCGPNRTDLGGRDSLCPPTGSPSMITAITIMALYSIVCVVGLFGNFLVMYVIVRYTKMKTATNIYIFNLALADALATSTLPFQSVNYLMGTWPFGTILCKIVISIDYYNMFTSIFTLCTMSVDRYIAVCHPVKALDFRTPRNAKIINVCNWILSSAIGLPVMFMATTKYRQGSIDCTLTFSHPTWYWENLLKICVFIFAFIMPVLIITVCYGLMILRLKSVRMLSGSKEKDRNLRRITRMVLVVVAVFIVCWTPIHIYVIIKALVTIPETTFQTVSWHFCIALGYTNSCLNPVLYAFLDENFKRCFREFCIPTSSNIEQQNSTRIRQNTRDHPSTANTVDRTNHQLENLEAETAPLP
guinea pig Bradykinin Receptor B2 (BK2), BDKRB2 (gene 100135486), sequence (O70526 whole entry, looked up): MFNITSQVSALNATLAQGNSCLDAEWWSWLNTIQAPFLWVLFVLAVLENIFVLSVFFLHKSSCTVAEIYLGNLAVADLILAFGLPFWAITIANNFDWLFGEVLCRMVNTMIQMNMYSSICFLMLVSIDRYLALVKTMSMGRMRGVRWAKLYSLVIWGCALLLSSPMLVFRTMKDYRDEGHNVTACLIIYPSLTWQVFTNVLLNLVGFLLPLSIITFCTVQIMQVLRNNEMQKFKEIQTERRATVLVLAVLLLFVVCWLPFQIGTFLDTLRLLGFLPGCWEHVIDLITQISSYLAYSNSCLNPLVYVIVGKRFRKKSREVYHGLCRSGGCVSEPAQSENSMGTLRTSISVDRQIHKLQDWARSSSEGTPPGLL
rat Somatostatin Receptor (SST), Sstr1 (gene 25033), sequence (P28646 whole entry, looked up): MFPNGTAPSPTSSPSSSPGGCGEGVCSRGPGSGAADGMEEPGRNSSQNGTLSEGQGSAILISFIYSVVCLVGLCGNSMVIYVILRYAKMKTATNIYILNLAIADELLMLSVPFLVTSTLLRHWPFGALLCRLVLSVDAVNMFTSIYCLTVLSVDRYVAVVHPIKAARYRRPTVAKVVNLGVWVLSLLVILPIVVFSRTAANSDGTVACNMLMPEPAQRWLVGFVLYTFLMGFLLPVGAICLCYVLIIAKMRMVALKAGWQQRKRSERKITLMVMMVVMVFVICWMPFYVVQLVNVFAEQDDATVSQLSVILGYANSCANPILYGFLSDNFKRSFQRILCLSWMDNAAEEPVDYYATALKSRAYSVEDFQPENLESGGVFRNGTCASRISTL
Metabotropic glutamate receptor 1 (Rattus norvegicus), sequence (P23385 whole entry, looked up): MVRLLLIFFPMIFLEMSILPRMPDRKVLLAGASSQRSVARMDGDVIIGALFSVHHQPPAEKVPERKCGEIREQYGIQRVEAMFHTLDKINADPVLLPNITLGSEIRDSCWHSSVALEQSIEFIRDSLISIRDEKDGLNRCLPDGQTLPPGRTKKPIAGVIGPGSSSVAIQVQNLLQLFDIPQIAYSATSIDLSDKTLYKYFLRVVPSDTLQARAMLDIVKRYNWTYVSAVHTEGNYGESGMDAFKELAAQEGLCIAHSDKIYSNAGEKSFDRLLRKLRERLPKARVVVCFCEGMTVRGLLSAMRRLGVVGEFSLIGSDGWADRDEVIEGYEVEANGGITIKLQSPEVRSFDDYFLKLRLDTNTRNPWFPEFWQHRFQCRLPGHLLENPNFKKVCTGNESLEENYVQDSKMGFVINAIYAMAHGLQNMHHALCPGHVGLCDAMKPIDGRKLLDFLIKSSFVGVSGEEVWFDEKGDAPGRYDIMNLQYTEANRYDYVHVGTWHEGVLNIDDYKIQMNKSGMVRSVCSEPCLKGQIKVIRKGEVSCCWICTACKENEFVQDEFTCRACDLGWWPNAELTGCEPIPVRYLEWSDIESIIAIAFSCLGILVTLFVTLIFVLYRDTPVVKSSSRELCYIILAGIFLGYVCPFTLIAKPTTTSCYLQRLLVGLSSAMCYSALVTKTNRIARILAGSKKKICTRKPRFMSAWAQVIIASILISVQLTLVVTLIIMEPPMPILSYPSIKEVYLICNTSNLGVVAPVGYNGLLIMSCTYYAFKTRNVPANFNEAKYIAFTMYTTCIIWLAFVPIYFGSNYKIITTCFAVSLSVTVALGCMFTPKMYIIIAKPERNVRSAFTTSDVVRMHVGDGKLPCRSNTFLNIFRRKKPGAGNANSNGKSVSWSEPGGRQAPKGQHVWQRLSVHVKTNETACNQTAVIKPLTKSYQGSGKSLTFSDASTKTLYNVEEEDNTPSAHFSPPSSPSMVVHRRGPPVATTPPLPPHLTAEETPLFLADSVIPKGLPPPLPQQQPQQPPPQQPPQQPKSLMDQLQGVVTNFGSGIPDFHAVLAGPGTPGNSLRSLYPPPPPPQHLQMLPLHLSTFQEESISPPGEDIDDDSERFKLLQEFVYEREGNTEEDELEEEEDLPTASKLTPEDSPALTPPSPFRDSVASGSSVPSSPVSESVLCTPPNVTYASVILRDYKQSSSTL
Adra2b (gene 24174), sequence (P19328 whole entry, looked up): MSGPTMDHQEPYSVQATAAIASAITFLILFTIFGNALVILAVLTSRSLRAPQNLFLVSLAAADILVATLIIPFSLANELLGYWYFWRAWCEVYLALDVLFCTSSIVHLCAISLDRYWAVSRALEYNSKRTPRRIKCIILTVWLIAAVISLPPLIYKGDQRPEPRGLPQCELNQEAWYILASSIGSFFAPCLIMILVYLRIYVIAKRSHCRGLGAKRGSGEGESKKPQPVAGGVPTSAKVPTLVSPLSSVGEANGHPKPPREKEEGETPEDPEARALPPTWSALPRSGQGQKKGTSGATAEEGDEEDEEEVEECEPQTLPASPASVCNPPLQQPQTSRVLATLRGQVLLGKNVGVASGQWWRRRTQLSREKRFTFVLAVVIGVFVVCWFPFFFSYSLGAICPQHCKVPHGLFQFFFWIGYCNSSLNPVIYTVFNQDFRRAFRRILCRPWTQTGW
rat Opioid Receptor, Non-selective Sodium (Na+) Binding, Oprm1 (gene 25601), sequence (P33535 whole entry, looked up): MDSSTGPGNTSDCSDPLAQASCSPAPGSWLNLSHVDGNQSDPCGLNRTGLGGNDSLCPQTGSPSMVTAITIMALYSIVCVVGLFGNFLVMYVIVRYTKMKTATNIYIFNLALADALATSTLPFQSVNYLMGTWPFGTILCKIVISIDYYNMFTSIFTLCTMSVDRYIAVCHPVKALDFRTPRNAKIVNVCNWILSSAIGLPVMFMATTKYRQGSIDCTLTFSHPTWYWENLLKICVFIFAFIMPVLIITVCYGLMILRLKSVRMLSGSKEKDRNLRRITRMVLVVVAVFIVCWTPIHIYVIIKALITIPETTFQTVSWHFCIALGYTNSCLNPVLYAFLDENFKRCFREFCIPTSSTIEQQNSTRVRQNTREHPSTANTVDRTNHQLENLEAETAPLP
rat Corticotropin Releasing Factor Receptor (CRF), Crhr1 (gene 58959), sequence (P35353 whole entry, looked up): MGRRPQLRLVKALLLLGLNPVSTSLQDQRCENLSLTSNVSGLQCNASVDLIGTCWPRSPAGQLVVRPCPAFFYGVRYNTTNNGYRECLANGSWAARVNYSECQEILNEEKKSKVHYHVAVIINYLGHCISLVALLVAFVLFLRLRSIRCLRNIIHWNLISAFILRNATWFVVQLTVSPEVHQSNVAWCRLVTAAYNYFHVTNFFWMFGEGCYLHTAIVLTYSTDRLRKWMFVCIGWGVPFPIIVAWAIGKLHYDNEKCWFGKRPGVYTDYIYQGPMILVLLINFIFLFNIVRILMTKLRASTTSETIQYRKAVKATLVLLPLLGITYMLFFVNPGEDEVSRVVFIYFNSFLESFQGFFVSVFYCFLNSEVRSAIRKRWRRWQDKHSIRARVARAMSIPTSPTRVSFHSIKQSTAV

Turning to `COC(=O)c1ccccc1S(=O)(=O)NC(=O)N(C)c1nc(C)nc(OC)n1`, in assay [1], the molecule was classed as inactive.

Consider `CC(C)(C)C(O)C(Oc1ccc(Cl)cc1)n1cncn1` (stereo unspecified), for which the call in assay [2], in assay [3] and in assay [4] was inactive. Moreover, in [4], the AC50 was 38.2 µM (active).

`CCc1ccc(C(=O)NN(C(=O)c2cc(C)cc(C)c2)C(C)(C)C)cc1`: in [2], the result was inactive.

With `Oc1cc(Cl)ccc1Oc1ccc(Cl)cc1Cl`, the AC50 in assay [5] was 19.9 µM (active) and 7.86 µM (active) and 15.6 µM (active); in assay [6], 18.7 µM (active). Also, in assay [5], the molecule was classed as inactive.

As for `CCCN(CCOc1c(Cl)cc(Cl)cc1Cl)C(=O)n1ccnc1`, the AC50 in assay [5] was 10.5 µM (active); in assay [2], 6.71 µM (active); in assay [7], 1.85 µM (active); with Adra2b (gene 24174), 3.65 µM (active). The call in assay [4] was inactive.

For the molecule `CCC(C)(C)C(=O)OC1=C(c2ccc(Cl)cc2Cl)C(=O)OC12CCCCC2`, the molecule was classed as inactive in assay [1], in [2] and in [8].

In the case of `CNC(=O)/C=C(\C)OP(=O)(OC)OC`, in [9], the molecule was classed as inactive.

As for `CCOCN(C(=O)CCl)c1c(C)cccc1CC`, the outcome in [10] was inactive.

On to `N#Cc1c(Cl)c(Cl)c(Cl)c(C#N)c1Cl`, for which the call in assay [11] and in [12] was inactive.

Regarding `CC[C@H](C)[C@H]1O[C@]2(C=C[C@@H]1C)C[C@@H]1C[C@@H](C/C=C(\C)[C@@H](O[C@H]3C[C@H](OC)[C@@H](O[C@H]4C[C@H](OC)[C@@H](O)[C@H](C)O4)[C@H](C)O3)[C@@H](C)/C=C/C=C3\CO[C@@H]4[C@H](O)C(C)=C[C@@H](C(=O)O1)[C@]34O)O2` (tested in a mixture with another compound), the concentration at half-maximal activity (AC50) is 9.27 µM (active) in [5], 12.4 µM (active) in assay [2], 16.4 µM (active) in assay [13] and 9.49 µM (active) in assay [12]. For the same molecule, the molecule was classed as inactive in assay [6].

`Oc1ccc(Cl)cc1Cc1ccccc1`: the AC50 in assay [5] is 16.5 µM (active) [middle of 6 runs]; in [2] it was 19.8 µM (active) [middle of 4 runs]; in assay [11], 17.2 µM (active) [middle of 6 runs]; in assay [6], 25.2 µM (active). Moreover, the molecule was called inactive in [5], in [14], in [15] and in assay [4].

Turning to `CC(C)(C)C(O)/C(=C\c1ccc(Cl)cc1Cl)n1cncn1` (stereo unspecified), the call in assay [5] was inactive.

`O=S(=O)(O)C(F)(F)C(F)(F)C(F)(F)C(F)(F)C(F)(F)C(F)(F)C(F)(F)C(F)(F)F`: the molecule was called inactive in assay [16], in [3] and in [6].

As to `O=C1c2ccccc2C(=O)N1SC(Cl)(Cl)Cl`, in assay [5], the AC50 was 6.04 µM (active).

Turning to `O=[N+]([O-])/N=C1\NCCN1Cc1ccc(Cl)nc1`, the AC50 in assay [8] is 8.29 µM (active).

With `CC(C)N(C(=O)COc1nnc(C(F)(F)F)s1)c1ccc(F)cc1`, the molecule was classed as inactive in assay [12].

Take `C#CCN1C(=O)COc2cc(F)c(N3C(=O)C4=C(CCCC4)C3=O)cc21`: the call in [1] and in assay [14] was inactive.

`O=C(Nc1ccccc1)Nc1cnns1`: the AC50 in assay [11] was 6.99 µM (active). In addition, the molecule was called inactive (in [17]; in [18]; in [19]; with Adra2b (gene 24174); in assay [4]; in [10]).

As for `O=[N+]([O-])c1c(Cl)c(Cl)c(Cl)c(Cl)c1Cl`, the outcome in assay [18] was inactive.

For orientation: AC50 means the concentration at which the activity in the assay is half-maximal.
